Results on 43 compounds are retold here after PubChem BioAssay (NCATS).

Records with an inconclusive call do not appear. A call without a number means that no potency is given here. Calls of active or inactive are those of the source. Calls follow the shape of the full dose curve.

The nature of test [1]: Cytotoxicity counterscreen for inhibitors of SARS-CoV-2 cell entry (AID 1645845). Also: nearly all actives have a fitted effect of over 50% in size. In a few lines:
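After a 15 min room-temperature ATPLite 1step step, luminescence reflected ATP remaining in HEK293-ACE2 cells exposed to compound for 1 h plus 48 h at 37 C, with percent activity set by cell and no-cell controls.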

Test [2] can be described thus: Confirmatory qHTS to identify inhibitors of SARS-CoV-2 cell entry (AID 1645844). Also: nearly all actives have a fitted effect of over 45% in size. In a few lines:
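Using stable human ACE2 Expi293F cells, compounds preincubated 1 hr before spike pseudoparticle infection; luciferase signal after 48 hr at 37C, 5% CO2, normalised to spike PP and no-fusion-protein PP wells.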

Test [3] can be described thus: Primary qHTS to identify inhibitors of SARS-CoV-2 cell entry (AID 1645846). Also: nearly all actives have a fitted effect of over 45% in size. As to conditions: activity change, negative = inhibition: at 57.1 µM (top of the series) unless noted. The gist of the method:
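Luminescence readout (Bright-Glo luciferase) 48 h after pseudoparticle addition. HEK293-ACE2 cells, 1500/well; compound pre-incubation 1 h; Normalized to spike PP and bald PP.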
Potency is read from the fitted curve at half-maximal effect.

Regarding `O=C(Nc1cc(C(F)(F)F)cc(C(F)(F)F)c1)c1cc(Cl)ccc1O`, in test [1], the Potency was 1.58 µM (active). `CC(C)(C)c1cc(NC(=O)Nc2ccc(-c3cn4c(n3)sc3cc(OCCN5CCOCC5)ccc34)cc2)no1`: in test [1], the Potency entry was “inactive”. Turning to `COc1nc(-c2ccc3c(c2)OCO3)n(-c2ccc(NC(=O)CSc3ccccc3)cc2)n1`, in test [1], the Potency result was “inactive”. `CC(C)[C@H](C(=O)Nc1ccc(C(=O)NO)cc1)c1ccccc1`: the Potency result in test [2] is “inactive”. In test [3], the activity change, negative = inhibition was -95.5%. On to `CN(c1ncccc1CNc1nc(Nc2ccc3c(c2)CC(=O)N3)ncc1C(F)(F)F)S(C)(=O)=O`, for which the Potency in test [2] was 0.857 µM (active); in test [3], 3.16 µM (active).

As for `CC(C)C(=O)Nc1ncc(-c2cc(C(F)F)nn2-c2c(Cl)cccc2Cl)s1`, the Potency entry in test [1] is “inactive”.

With `Cc1cccc(-c2[nH]c(C(C)(C)C)nc2-c2ccc3nccnc3c2)n1`, the Potency result in test [1] is “inactive”. On to `c1ccc2c(-c3cnn4cc(-c5ccc(N6CCNCC6)cc5)cnc34)ccnc2c1`, for which the Potency in test [1] is 7.08 µM (active).

With `CCOC(CN1C(=O)[C@](CC(=O)Nc2ccc(C)cc2)(NC(=O)Nc2ccc(C)cc2)c2ccccc21)OCC`, in test [1], the Potency result was “inactive”. In the case of `N#Cc1c(O)c2c(-c3ccc(-c4ccccc4O)cc3)csc2[nH]c1=O`, in test [1], the Potency entry is “inactive”. Moreover, the activity change, negative = inhibition in test [3] stood at 3.57%. For the compound `CC(C)C[C@H](NC(=O)[C@@H](O)[C@H](N)Cc1ccccc1)C(=O)O`, in test [1], the Potency entry was “inactive”. In test [3], the activity change, negative = inhibition is -29.5%. With `COc1ccc(CCN2CCN(CCCc3ccccc3)CC2)cc1OC`, in test [1], the Potency result is “inactive”. In the case of `CCOC(=O)[C@@H](N)CCC(=O)N[C@@H](CSCc1ccccc1)C(=O)N[C@@H](C(=O)OCC)c1ccccc1`, in test [1], the Potency entry is “inactive”. In test [3], the activity change, negative = inhibition worked out at 0.458%. Take `COc1cccc2cc(-c3nc(C4CCC(C(=O)O)CC4)n4ncnc(N)c34)[nH]c12` (stereo not drawn): the Potency result in test [1] is “inactive”.

`C[C@@H]1CN(CC(=O)Nc2ccc3c(c2)Cc2cccc(-c4cc(=O)cc(N5CCOCC5)o4)c2S3)C[C@H](C)O1`: the Potency in test [1] is 14.1 µM (active).

Regarding `Clc1ccc2ncc(-c3cccc(NC4CNC4)n3)n2c1`, the Potency result in test [1] was “inactive”. Moreover, in test [3], the activity change, negative = inhibition is -15.1%.

Turning to `CC(=O)NCCC(=O)N[C@@H](CCC(N)=O)C(=O)N[C@@H](CO)C(=O)N[C@@H](CCC(N)=O)C(=O)N[C@@H](CCC(N)=O)C(=O)N[C@H](C(=O)N[C@@H](Cc1ccccc1)C(=O)N[C@]1(C)CCCCCCC=CCCC[C@@](C)(C(=O)N[C@@H](CCC(N)=O)C(=O)N[C@@H](CC(N)=O)C(N)=O)NC(=O)[C@H](CC(C)C)NC(=O)[C@H](CC(C)C)NC(=O)[C@@H](CCCNC(=N)N)NC(=O)[C@H](Cc2c[nH]c3ccccc23)NC(=O)[C@H](CC(C)C)NC(=O)[C@H](CC(N)=O)NC1=O)[C@H](C)O`, the Potency result in test [1] is “inactive”. `COc1cc2ncn(-c3cc(OCc4ccccc4C(F)(F)F)c(C(N)=O)s3)c2cc1OC`: the Potency in test [1] was 2.51 µM (active). As for `c1ccc(-c2nn3c(c2-c2ccnc4cc(OCCN5CCOCC5)ccc24)CCC3)nc1`, in test [1], the Potency result is “inactive”. The activity change, negative = inhibition in test [3] worked out at 3.16%.

As to `CC(=O)OCCN1C(=O)c2c(C)nc3ccc(S(=O)(=O)N4CCOCC4)cc3c2C1=O`, the Potency entry in test [1] was “inactive”. Also, the activity change, negative = inhibition in test [3] stood at 2.17%.

Take `CCN(CC)CCCCNc1nc2cc(Cl)c(Cl)cc2nc1-c1ccc(-c2cccs2)s1`: the Potency result in test [1] is “inactive”.

On to `Clc1ccc(C(c2ccc(Cl)cc2)n2cc[n+](CC(OCc3ccc(Cl)cc3Cl)c3ccc(Cl)cc3Cl)c2)cc1` (stereo not drawn), for which the Potency in test [1] is 31.6 µM (active). Consider `O=C(Nc1cccc(C2=NCCN2)c1)Nc1cccc(C2=NCCN2)c1`, for which the Potency entry in test [1] and in test [3] was “inactive” in each case.

Turning to `CN(C)C1CCN(C(=O)c2ccc(NC(=O)Nc3nc(N4CCOCC4)nc(N4CCOCC4)n3)cc2)CC1`, the Potency in test [1] was 6.31 µM (active). For `Cc1ccccc1-n1c(Cn2cnc3c(N)ncnc32)nc2cccc(C)c2c1=O`, the Potency result in test [1] and in test [3] was “inactive” each time. For `Cc1cc([C@@H](C)Nc2ccccc2C(=O)O)c2nc(N3CCOCC3)cc(=O)n2c1`, the Potency result in test [1] was “inactive”. With `OCCC#Cc1nc(-c2ccc(F)cc2)c(-c2ccncc2)n1CCCc1ccccc1`, the Potency entry in test [1] is “inactive”. `COc1cc(Oc2ccnc3cc(OC)c(OC)cc23)ccc1NC(=O)NC(C)c1nccs1` (stereo not drawn): in test [1], the Potency result was “inactive”. On the same count and under the same terms, under `O=C(NCCS(=O)(=O)c1ccc(C(F)(F)F)cn1)c1ccc(Cl)cc1` stands “inactive”; under `NC(=O)c1c(OCc2c(F)cc(Br)cc2F)nsc1NC(=O)NCCCCN1CCCC1`, “inactive”. As for `O=C(Nc1cccnc1)N1CCC(Cc2cccc(Oc3ccc(C(F)(F)F)cn3)c2)CC1`, in test [1], the Potency was 20 µM (active).

`NC(=O)c1ccc(-c2nc(-c3ccc4c(c3)OCCO4)c(-c3ccccn3)[nH]2)cc1`: in test [1], the Potency entry is “inactive”. In the case of `Oc1cccc(-c2nc(N3CCOCC3)c3oc4ncccc4c3n2)c1`, the Potency result in test [1] is “inactive”.

For `CCCCCCCCCCCCCC(=O)N[C@H](CO)[C@H](O)c1ccc([N+](=O)[O-])cc1`, the Potency result in test [1] and in test [3] was “inactive” each time. Regarding `C=C1C(=CC=C2CCC[C@]3(C)[C@@H]([C@H](C)C=C[C@H](C)C(C)C)CC[C@@H]23)C[C@@H](O)C[C@@H]1O`, the Potency result in test [1] and in test [3] was “inactive” in each case. On to `COc1ccc(OC)c(-c2nnc3ccc(-c4ccc(OC)c(O[C@@H]5CCOC5)c4)nn23)c1`, for which, in test [1], the Potency result was “inactive”.

For `Cc1cc2c(F)c(Oc3ncnn4cc(OC[C@@H](C)O)c(C)c34)ccc2[nH]1`, the Potency entry in test [1] was “inactive”.

For `COc1cc(N2CCC(N3CCN(C)CC3)CC2)ccc1Nc1ncc(Cl)c(Nc2ccccc2S(=O)(=O)C(C)C)n1`, in test [1], the Potency is 31.6 µM (active). For the compound `COc1nc(C)cnc1NS(=O)(=O)c1cccnc1-c1ccc(-c2nnco2)cc1`, the Potency entry in test [1] and in test [3] was “inactive” in each case. As to `C1CCC(NC2CCCCC2)CC1`, the Potency entry in test [1] and in test [3] was “inactive” throughout. With `COc1cc2c(cc1OC)CN(CCc1ccc(NC(=O)c3cccc4c(=O)c5cccc(OC)c5[nH]c34)cc1)CC2`, the Potency entry in test [1] was “inactive”. For the same compound, the activity change, negative = inhibition in test [3] was -26.4%. In the case of `Cc1ccc(NC(=O)c2cccc(C(C)(C)C#N)c2)cc1Nc1ccc2ncn(C)c(=O)c2c1`, the Potency result in test [1] is “inactive”. As for `S=c1[nH]c2ccccc2s1`, in test [1], the Potency result was “inactive”.
